Assay results as given in PubChem BioAssay (NCI).
The panel holds about 79,000 compounds, 15% with a hit somewhere; the sample as a whole holds those more often. The source made the active and inactive calls. No stated cut-off is given here; in the data, active means growth inhibition above about 70%; inactive means the rest.

What was measured:
[1] = NCI Yeast Anticancer Drug Screen. Data for the rad50 strain (AID 155);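 further: 0% = growth of vehicle-only cultures of the same strain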; conditions: S. cerevisiae rad50 strain growth inhibition, hits give high values
Outline: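 Genetically altered yeast (DNA repair pathway); compound treatment; growth inhibition vs vehicle ctrl.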

[2] = NCI Yeast Anticancer Drug Screen. Data for the mec2-1 strain (AID 157); conditions: S. cerevisiae mec2-1 strain, hits give high values
Outline: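 Growth inhibition is read against vehicle-treated controls after compound exposure of the mec2-1 yeast strain, which is defective in DNA damage repair or cell cycle control.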

[3] = NCI Yeast Anticancer Drug Screen. Data for the sgs1 mgt1 strain (AID 161);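 further: 0% = growth of cultures given vehicle only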; conditions: S. cerevisiae sgs1 mgt1 strain, hits give high values
Outline: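 Compounds are added to genetically altered yeast, and growth is compared with cultures given vehicle alone to give percent inhibition.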

[4] = NCI Yeast Anticancer Drug Screen. Data for the cln2 rad14 strain (AID 165);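 further: 0% = growth equal to vehicle treated cultures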; conditions: S. cerevisiae cln2 rad14 strain, hits give high values
Outline: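 Growth inhibition, relative to vehicle-treated controls, is the read-out. The test organism is a yeast strain with defined genetic alterations, cln2 rad14.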

[5] = NCI Yeast Anticancer Drug Screen. Data for the bub3 strain (AID 167); conditions: S. cerevisiae bub3 mutant strain, hits give high values
Outline: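 Yeast carrying a defined mutation is treated with each compound, and growth is compared with that of vehicle-exposed cells to give inhibition.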

[6] = NCI Yeast Anticancer Drug Screen. Data for the mlh1 rad18 strain (AID 175); conditions: S. cerevisiae mlh1 rad18 strain growth inhibition, hits give high values
Outline: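 Cells of a genetically altered yeast strain, deficient in DNA damage repair, were treated with compound. Their growth was then compared with that of vehicle-treated cultures to give inhibition.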

[7] = at 5.0 µM (retest, dose inferred, filed as 0.5)
[8] = at 50.0 µM (retest, dose inferred, filed as 5.0)

Measured: growth inhibition

OC(c1ccc(Cl)cc1)C(Cl)(Cl)Cl (configuration not stated)
active: [1]; [8] 98% | [1]; at 50.0 µM 97.6% | [2]; [8] 98% | [2]; at 50.0 µM 96.8% | [3]; at 50.0 µM 81.2% | [4]; [8] 96% | [4]; at 50.0 µM 77.8% | [5]; [8] 99% | [5]; at 50.0 µM 95.3% | [6]; [8] 97% | [6]; at 50.0 µM 97.5%
inactive: [1]; [7] 6% | [2]; [7] 0% | [3]; [7] -1% | [3]; [8] 35% | [4]; [7] 1% | [5]; [7] -8% | [6]; [7] 3%

CCOC(=O)/C(=C\c1ccc(C(=O)OC)cc1)[Se]c1ccccc1
active: [1]; at 50.0 µM 74%
inactive: [1]; [7] 13% | [1]; [8] 54% | [2]; [7] 6% | [2]; [8] 26% | [2]; at 50.0 µM 40.8% | [3]; [7] -3% | [3]; [8] 53% | [3]; at 50.0 µM 64.3% | [4]; [7] 3% | [4]; [8] 44% | [4]; at 50.0 µM 51.7% | [5]; [7] 18% | [5]; [8] 53% | [5]; at 50.0 µM 38.4% | [6]; [7] -11% | [6]; [8] 64% | [6]; at 50.0 µM 58.8%

COc1cc(C2c3cc4c(cc3[C@@H](Nc3ccc(F)cc3)C3COC(=O)[C@H]23)OCO4)cc(OC)c1O (some centres not stated)
active: [1]; [7] 96% | [1]; [8] 96% | [1]; at 50.0 µM 85.3% | [2]; [7] 97% | [2]; [8] 98% | [2]; at 50.0 µM 91.2% | [3]; [7] 94% | [3]; [8] 99% | [3]; at 50.0 µM 88.9% | [4]; [8] 99% | [4]; at 50.0 µM 87.8% | [5]; [7] 99% | [5]; [8] 99% | [5]; at 50.0 µM 88.6% | [6]; [7] 95% | [6]; [8] 95% | [6]; at 50.0 µM 88.1%
inactive: [4]; [7] 41%

CCC[CH2][Pb]([CH2]CCC)([O]C(C)=O)[O]C(C)=O
inactive: [2]; [7] 63%
active: [1]; [7] 99% | [1]; [8] 99% | [1]; at 50.0 µM 90% | [2]; [8] 99% | [2]; at 50.0 µM 93.1% | [3]; [7] 99% | [3]; [8] 94% | [3]; at 50.0 µM 94% | [4]; [7] 92% | [4]; [8] 98% | [4]; at 50.0 µM 92.3% | [5]; [7] 99% | [5]; [8] 98% | [5]; at 50.0 µM 92.2% | [6]; [7] 100% | [6]; [8] 99% | [6]; at 50.0 µM 91.5%
